# Compound activity deposited in PubChem BioAssay by Sanford-Burnham Center for Chemical Genomics.
# pCIP destab: lowers stability of the mouse p/CIP coactivator protein. Q05BA5. F442A p/CIP-EGFP cells, EGFP fluorescence, 16 h. decrease of EGFP signal, % at 10 µM. actives 0.01% (n = 290,000). AID 1984;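 active means EGFP signal decrease of at least 30% at 10 µM or well 3 SD below plate mean, unless failing retest; inactive means the rest, including hits failing retest or dose response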
# MIN6 prolif: MIN6 beta-cell proliferation induction. MIN6 cells proliferation, ATPlite luminescence, 48 h; cells starved in 0.2% serum; 100% = growth in 10% serum. actives 0.29% (n = 330,000). proliferation, % at 10 µM;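 active means compounds whose signal lies at least 3.5 SD above the mean of all wells on their plate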
# GRIN3A LBD mod: NR3A (human) ligand-binding domain modulation; NR3A LBD differential scanning fluorimetry, Tm shift; 0% = protein alone, 100% = glycine-bound protein; Tm shift relative to glycine control, % at 25 µM; actives 2.5% (n = 340,000);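 active means melting temperature shift of at least 10% of the positive control shift, at one fixed dose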
# FAS-TE inh: inhibitors of human fatty acid synthase thioesterase domain | P49327 | inhibition, % at 15 µM | actives 0.67% (n = 360,000) | recombinant FAS-TE, OMFH fluorogenic substrate, fluorescence endpoint;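 active means compounds whose normalised, plate-corrected inhibition of enzyme fluorescence in the single-dose primary screen is 50% or more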
# Target sequence (P49327 whole entry, looked up, the tested form may be a part): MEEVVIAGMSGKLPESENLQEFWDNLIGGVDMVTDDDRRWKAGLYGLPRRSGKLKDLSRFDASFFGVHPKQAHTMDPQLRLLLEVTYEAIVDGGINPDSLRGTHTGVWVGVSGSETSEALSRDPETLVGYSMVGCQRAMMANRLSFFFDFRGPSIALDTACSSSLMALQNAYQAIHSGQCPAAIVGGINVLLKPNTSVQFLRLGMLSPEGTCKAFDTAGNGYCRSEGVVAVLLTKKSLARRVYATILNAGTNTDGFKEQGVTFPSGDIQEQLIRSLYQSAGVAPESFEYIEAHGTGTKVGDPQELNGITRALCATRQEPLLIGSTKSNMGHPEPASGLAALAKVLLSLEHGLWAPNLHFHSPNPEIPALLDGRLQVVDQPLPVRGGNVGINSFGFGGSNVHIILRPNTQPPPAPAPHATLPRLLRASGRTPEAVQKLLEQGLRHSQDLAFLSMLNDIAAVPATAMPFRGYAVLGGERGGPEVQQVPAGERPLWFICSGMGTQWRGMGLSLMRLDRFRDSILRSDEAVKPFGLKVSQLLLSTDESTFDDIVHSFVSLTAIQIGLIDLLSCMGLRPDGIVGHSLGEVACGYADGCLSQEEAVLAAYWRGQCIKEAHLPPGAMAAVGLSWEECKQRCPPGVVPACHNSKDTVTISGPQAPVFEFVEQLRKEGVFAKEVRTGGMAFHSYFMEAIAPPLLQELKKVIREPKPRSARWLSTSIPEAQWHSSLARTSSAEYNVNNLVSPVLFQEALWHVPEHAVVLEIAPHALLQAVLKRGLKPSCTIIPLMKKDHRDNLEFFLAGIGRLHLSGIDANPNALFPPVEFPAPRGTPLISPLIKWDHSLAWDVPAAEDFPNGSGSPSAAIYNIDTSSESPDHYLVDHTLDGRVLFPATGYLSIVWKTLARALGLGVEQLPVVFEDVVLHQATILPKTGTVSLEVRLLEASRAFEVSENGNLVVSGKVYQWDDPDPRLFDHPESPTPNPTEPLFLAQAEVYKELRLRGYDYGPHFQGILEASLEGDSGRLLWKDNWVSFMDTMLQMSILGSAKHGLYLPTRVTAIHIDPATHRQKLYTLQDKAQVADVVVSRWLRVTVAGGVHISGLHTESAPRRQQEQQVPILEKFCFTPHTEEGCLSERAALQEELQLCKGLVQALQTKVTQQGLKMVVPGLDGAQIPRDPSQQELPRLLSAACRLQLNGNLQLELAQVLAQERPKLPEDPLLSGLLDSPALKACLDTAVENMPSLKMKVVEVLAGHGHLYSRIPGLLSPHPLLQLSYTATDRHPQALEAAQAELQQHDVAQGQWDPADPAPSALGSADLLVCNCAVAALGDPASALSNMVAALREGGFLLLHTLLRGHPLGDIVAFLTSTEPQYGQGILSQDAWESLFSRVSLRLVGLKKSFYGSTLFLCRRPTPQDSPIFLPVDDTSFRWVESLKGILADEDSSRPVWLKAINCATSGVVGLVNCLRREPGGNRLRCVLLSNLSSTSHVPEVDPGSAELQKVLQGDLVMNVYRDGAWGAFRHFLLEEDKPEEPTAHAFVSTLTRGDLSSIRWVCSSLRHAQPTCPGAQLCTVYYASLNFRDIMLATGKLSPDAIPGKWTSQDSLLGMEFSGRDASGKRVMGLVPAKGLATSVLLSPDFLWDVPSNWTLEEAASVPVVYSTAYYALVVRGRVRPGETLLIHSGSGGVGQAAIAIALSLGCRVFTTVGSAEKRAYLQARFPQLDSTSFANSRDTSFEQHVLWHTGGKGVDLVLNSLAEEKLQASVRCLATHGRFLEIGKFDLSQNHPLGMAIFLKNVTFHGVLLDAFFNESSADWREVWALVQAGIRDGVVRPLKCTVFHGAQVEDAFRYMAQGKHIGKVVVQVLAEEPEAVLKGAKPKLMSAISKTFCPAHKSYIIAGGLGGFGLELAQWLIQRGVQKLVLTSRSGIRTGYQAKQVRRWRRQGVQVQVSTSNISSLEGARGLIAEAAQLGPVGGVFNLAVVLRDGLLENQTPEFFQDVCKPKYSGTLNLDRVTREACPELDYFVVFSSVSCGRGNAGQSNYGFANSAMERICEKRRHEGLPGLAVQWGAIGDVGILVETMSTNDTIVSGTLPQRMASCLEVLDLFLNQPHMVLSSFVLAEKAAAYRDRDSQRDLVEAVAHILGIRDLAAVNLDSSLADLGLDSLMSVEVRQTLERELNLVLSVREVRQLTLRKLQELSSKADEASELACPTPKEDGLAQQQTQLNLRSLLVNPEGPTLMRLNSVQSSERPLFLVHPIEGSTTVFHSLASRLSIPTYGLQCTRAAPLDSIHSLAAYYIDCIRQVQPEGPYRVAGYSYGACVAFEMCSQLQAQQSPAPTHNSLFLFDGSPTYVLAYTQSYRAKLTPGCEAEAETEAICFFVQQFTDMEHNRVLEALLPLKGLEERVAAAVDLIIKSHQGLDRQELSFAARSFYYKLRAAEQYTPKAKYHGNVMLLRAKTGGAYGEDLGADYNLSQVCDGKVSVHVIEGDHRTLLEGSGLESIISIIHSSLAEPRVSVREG
# MPTP inh: blocks calcium-induced mitochondrial swelling | actives 1.4% (n = 360,000) | inhibition, % at 10 µM | isolated mouse mitochondria, Ca2+ swelling absorbance, 30 min;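 active means inhibition of 50% or more, scaled per plate between neutral and stimulator controls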
# Rh123 counter: mitochondrial membrane potential, counter-screen | isolated mitochondria, Rhodamine 123 fluorescence | AID 624504 | shares compounds with MPTP inh | inhibition, % at 10 µM | actives 78% (n = 5,000); in the data active means inhibition above about 22%
# MPTP abs DR: MPTP inhibition, dose response swelling confirmation; shares compounds with MPTP inh; actives 58% (n = 780); isolated mitochondria swelling, absorbance; IC50, µM; AID 651561; in the data active means IC50 below about 20 µM
# MPTP cs DR: active in counter-screen for permeability transition pore inhibitors; AID 651564; actives 49% (n = 780); isolated mitochondria counterscreen, fluorescence read-out; IC50, µM; shares compounds with MPTP inh; in the data active means IC50 below about 80 µM
# A number is an active result; 0 = inactive; - = not tested or not shown; + = active, no number. A selection: hits, their analogues and other compounds. The true share with any hit is near 4.1%.
SMILES,pCIP destab,MIN6 prolif,GRIN3A LBD mod,FAS-TE inh,MPTP inh,Rh123 counter,others
C[C@@H](C(=O)OCC(=O)Nc1cc(S(=O)(=O)N2CCOCC2)ccc1Cl)N1C(=O)C2CCCCC2C1=O (stereo not given in full),0,0,0,0,0,-,
Cc1nc2ccc(NC(=O)c3cccs3)cc2s1,0,0,0,0,0,-,
O=C(Nc1cccc(Cl)c1)Nc1nnc(CSCCOc2ccc(Cl)cc2)s1,0,0,0,0,92,92,
O=C(Nc1ccc2oc(-c3ccncc3)nc2c1)c1ccccc1,0,0,0,0,0,-,
Cc1ccc(C)c(S(=O)(=O)C(C#N)c2nc3ccccc3nc2N2CCOCC2)c1 (stereo not given),0,0,0,0,53,73,
O=[N+]([O-])c1ccc(O)c(-c2nc(-c3ccccc3)c(-c3cccs3)[nH]2)c1,0,0,29.8,0,91.0,85.8,
FC(F)(F)c1cc(CCN2CCNC[C@@H]2c2ccccc2)cc(C(F)(F)F)c1,-,0,0,0,0,-,
COC(=O)[C@@]12C[C@@H](CC(=O)NCC34CC5CC(CC(C5)C3)C4)C(=O)N(Cc3ccc4c(c3)OCO4)C1=CCC(C)(C)C2,-,-,-,-,0,-,
N=c1sccn1CC(=O)Nc1cc(Cl)ccc1Oc1ccccc1,0,0,0,0,0,-,
COC(=O)c1ccc2c(c1)C(C)(C)C(/C=C/c1ccc(O)cc1)=[N+]2C,0,0,0,0,86,0,
CCCCNC(=O)C1(C)CCN1C(=O)c1ccc2c(c1)CCO2 (stereo not given),-,-,-,0,0,-,
CC(=NOC(=O)c1ccc(I)cc1)c1nccs1,-,-,-,0,0,-,
CCCc1cc(=O)oc2cc(C)cc(O)c12,0,0,0,0,78,78,
CCOC(=O)C1(C)CCCCCN1C(=O)c1ccc(N(C)C)cc1 (stereo not given),-,-,-,0,0,-,
COc1ccc2c(c1)c(CC(=O)Nc1cc(C)ccc1C)c(C)n2C(=O)c1ccc(Cl)cc1,0,0,0,0,0,-,
COC(=O)c1c(C)oc2ccc(NS(=O)(=O)c3cccs3)cc12,0,0,0,0,92.5,57.3,
Cc1ccc2c(=O)n3c(nc2c1)C(Cc1ccc(O)cc1)NC(=O)c1ccc(Cl)cc1-3 (stereo not given),-,0,-,-,-,-,
COc1ccc(Cl)cc1NC(=O)CN(C)C(=O)CN1C(=O)NC(C)(c2ccc3ccccc3c2)C1=O (stereo not given),-,-,0,0,0,-,
N#CC1=C(N)NC(SCC(=O)c2ccc(Br)cc2)=C(C#N)C12CCCCC2,0,0,16.5,0,90.0,80.4,
COc1ccc(C(NC(=O)C2CCCCC2)c2c(O)ccc3ccccc23)cc1 (stereo not given),0,0,0,0,81,69,
COc1ccc(-c2sc(NC(C)=O)nc2-c2ccccc2)cc1,0,0,0,0,0,-,
COc1ccc(-c2cc3ccccc3n2CC(O)CNCCO)cc1 (stereo not given),0,0,0,0,54,0,MPTP abs DR=10;MPTP cs DR=0
Cc1ccc(C)c(S(=O)(=O)C(C#N)c2nc3ccccc3nc2N2CCCC2)c1 (stereo not given),0,0,0,0,0,-,
CC(C)(C)OC(=O)N1CCC(CC2CC(c3ccccc3)=NO2)(C(=O)NCc2ccccc2)CC1 (stereo not given),-,0,0,0,0,-,
COc1ccc(NC(=O)Nc2cc(C(C)(C)C)on2)cc1OC,0,0,0,0,0,-,
SMILES,pCIP destab,MIN6 prolif,GRIN3A LBD mod,FAS-TE inh,MPTP inh,Rh123 counter,others
CC1CCCN(C(=O)c2ccc3c(=O)n(C4CCCC4)c(=S)[nH]c3c2)C1 (stereo not given),0,0,0,0,0,-,
CCOC(=O)c1sc(NC(=O)c2cccc(S(=O)(=O)N3c4ccccc4CC3C)c2)cc1C (stereo not given),0,0,13,0,56,38,
Cc1nc2cc(NC(=O)Nc3ccc(Br)cc3)ccc2o1,0,0,34,0,82,83,
Cc1ccc(S(=O)(=O)NCc2ccc(C(=O)NCCN(Cc3ccccc3)C(C)C)cc2)cc1,0,0,0,0,51,71,
N#Cc1cccc(NC(=O)COC(=O)c2cc(S(=O)(=O)Nc3ccccc3Cl)ccc2O)c1,-,0,18.5,0,57.9,85.9,
CCOC(=O)[C@]12CCC=C1N(Cc1ccc3c(c1)OCO3)C(=O)[C@H](CC(=O)NCC1CCCCC1)C2,-,-,-,0,0,-,
Cc1ccc(NC(=S)NC(NC(=O)C(C)(C)C)C(Cl)(Cl)Cl)c(C)c1 (stereo not given),0,0,0,0,57,64,
CSC1=NSC2=NC(=O)/C(=C/c3coc4ccccc4c3=O)C(=N)N12,0,-,11,0,95,80,
COc1ccc(/C=C/C(=O)NCCc2nc3ccccc3[nH]2)cc1,0,0,0,0,0,-,
O=C(c1ccccc1)C(CN1CCCCC1)c1ccccc1 (stereo not given),-,-,0,0,0,-,
COc1cc(-c2cc(=O)c3c(O)cc(O)cc3o2)ccc1O,0,0,0,0,0,-,
NC(=O)c1ccsc1NC(=O)COC(=O)Cc1ccccc1[N+](=O)[O-],-,-,-,0,0,-,
Nc1nonc1C(=O)NCCN=Cc1ccccc1O,0,0,0,0,0,-,
COc1ccccc1NS(=O)(=O)c1ccc(O)c(C(=O)OCC(=O)c2ccc(Cl)cc2Cl)c1,0,0,0,0,0,-,
O=C(NCC1CCCO1)Nc1cc(Cl)cc(Cl)c1 (stereo not given),0,0,0,0,82,88,
O=C(Nc1ccc(C(=O)O)cc1)Nc1cccc([N+](=O)[O-])c1,0,0,0,0,80.7,75.8,
O=C(C[n+]1cnn(CC(=O)c2ccc(Cl)cc2Cl)c1)c1ccc([N+](=O)[O-])cc1,0,-,0,0,58.5,0,MPTP abs DR=7.06;MPTP cs DR=0
Cc1cc(C(=O)Nn2cnc3ccccc3c2=O)ccc1[N+](=O)[O-],0,0,0,0,0,-,
COc1ccc(OC)c(NC(=O)C2(C)CCN2C(=O)CC2CC2)c1 (stereo not given),-,-,-,0,0,-,
C[C@@]12C(=O)N(c3ccc(F)cc3)C(=O)N1[C@@H]1c3ccccc3OC[C@@H]1[C@H]2c1ccccc1,0,0,0,0,0,-,
COc1ccc(-c2nn(-c3ccccc3)cc2C(=O)N2CCN(S(=O)(=O)c3ccccc3C#N)CC2)cc1,-,0,0,0,0,-,
O=C(Cc1ccc(S(=O)(=O)N2CCCCC2)s1)Nc1cccc2ccccc12,0,0,0,0,+,0,MPTP abs DR=0;MPTP cs DR=0
FC(F)(F)c1cccc(Cc2noc(CN3CCCC(CN4CCCC4)C3)n2)c1 (stereo not given),0,0,0,0,0,-,
CCOC(=O)[C@H]1[C@H]2COc3cc(OC)ccc3[C@@H]2N2C(=O)c3cc(C)ccc3NC(=O)[C@@]12C,-,0,0,0,0,-,
O=C(N/N=C/c1cn(-c2cccs2)nc1-c1ccccc1)c1ccccc1O,0,0,25.7,0,98.6,31.9,
CC1=C(C(=O)Nc2ccc([N+](=O)[O-])cc2)C(c2cccc(C(F)(F)F)c2)NC(=S)N1c1ccccc1 (stereo not given),0,0,0,0,75.4,89.5,
CC(=O)c1c(C)[nH]c(C(=O)OCCCCN2C(=O)c3ccccc3C2=O)c1C,0,0,0,0,103,91,
